Laboratory results from ChEMBL document CHEMBL3988442, “University of Dundee, Small-Polar-MMV Screening Library” (2021).
For some assays here: Measured potencies and affinities stand elsewhere.

Tests used:
Parameters in all cases: scale not given: direction of the effect not stated beside the values
[1] = target: Protein translocase subunit SecA (Escherichia coli (strain K12)) (UniProt P10408); assay: Assay to Identify E. coli SecA ATPase Inhibitors; assay type: functional; conditions: 30 µM
[2] = target: T1, Ubiquitin-activating enzyme e1, putative (Leishmania donovani (strain BPK282A1)) (UniProt E9BSI1); assay: Leishmania donovani Ubiquitin Activating Enzyme (LdE1); assay type: functional; conditions: 30 µM
T1 sequence (whole entry): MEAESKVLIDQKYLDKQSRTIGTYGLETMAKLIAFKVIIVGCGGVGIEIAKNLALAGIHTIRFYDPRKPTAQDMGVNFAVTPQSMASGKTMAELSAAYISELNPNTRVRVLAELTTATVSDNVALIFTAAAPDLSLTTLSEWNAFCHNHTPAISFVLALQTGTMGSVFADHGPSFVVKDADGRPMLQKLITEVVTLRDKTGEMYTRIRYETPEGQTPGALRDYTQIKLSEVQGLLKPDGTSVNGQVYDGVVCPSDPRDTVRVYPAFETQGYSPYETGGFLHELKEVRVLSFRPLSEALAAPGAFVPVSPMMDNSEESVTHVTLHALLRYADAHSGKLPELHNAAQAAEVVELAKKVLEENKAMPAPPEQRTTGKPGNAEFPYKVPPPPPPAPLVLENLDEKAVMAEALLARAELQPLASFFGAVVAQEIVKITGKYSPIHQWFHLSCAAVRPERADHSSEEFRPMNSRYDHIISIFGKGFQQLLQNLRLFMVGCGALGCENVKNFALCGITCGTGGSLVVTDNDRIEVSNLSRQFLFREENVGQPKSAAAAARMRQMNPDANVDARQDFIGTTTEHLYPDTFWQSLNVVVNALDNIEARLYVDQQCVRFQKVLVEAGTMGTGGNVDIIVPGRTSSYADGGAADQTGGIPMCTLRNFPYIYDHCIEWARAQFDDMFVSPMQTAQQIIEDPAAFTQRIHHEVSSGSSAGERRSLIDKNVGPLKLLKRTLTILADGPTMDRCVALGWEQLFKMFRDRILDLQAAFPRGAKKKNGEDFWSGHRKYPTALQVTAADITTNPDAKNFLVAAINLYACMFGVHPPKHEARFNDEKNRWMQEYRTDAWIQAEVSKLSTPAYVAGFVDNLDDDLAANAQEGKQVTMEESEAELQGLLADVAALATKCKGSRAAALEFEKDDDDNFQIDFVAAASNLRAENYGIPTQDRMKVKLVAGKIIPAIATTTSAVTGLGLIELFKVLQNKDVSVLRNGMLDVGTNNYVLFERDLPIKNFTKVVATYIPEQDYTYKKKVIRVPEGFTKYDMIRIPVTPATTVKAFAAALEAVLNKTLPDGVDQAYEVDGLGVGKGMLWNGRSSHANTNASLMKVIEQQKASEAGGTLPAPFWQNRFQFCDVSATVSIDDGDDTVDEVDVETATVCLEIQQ

[3] = target: Sialic acid-binding Ig-like lectin 9 (Homo sapiens) (UniProt Q9Y336); assay: Hs-Siglec9 ALPHAscreen SOP 20170721; conditions: 10 µM
Trypanosoma cruzi = assay: Trypanosoma cruzi phosphomannomutase and mannose-1-phosphate guanylyltransferase assay; assay type: functional; conditions: 10 µM
[4] = target: T2, Arginase-2, mitochondrial (Homo sapiens) (UniProt P78540); assay: in vitro enzyme assay to detect the production of urea directly proportional to the activity of Arginase II; assay type: functional; conditions: 33.3 µM; further: in the data most compounds retested in dose-response had high values
T2 sequence (whole entry): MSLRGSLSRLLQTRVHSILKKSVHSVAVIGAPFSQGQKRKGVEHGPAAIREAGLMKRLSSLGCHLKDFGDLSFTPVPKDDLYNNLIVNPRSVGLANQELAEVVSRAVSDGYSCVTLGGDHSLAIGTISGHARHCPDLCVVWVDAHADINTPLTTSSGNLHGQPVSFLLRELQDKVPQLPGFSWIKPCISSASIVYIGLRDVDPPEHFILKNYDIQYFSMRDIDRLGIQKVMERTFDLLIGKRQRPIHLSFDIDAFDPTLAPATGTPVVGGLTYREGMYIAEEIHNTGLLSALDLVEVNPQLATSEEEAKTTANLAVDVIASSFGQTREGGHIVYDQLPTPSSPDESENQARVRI

[5] = target: T3, Proteasome subunit beta (Trypanosoma cruzi) (UniProt O96673); assay: Trypanosoma cruzi proteasome chymotrypsin-like activity (TcProtChymo) assay.; further: in the data most compounds retested in dose-response had high values; assay type: functional; conditions: 9.37 µM
T3 sequence (whole entry): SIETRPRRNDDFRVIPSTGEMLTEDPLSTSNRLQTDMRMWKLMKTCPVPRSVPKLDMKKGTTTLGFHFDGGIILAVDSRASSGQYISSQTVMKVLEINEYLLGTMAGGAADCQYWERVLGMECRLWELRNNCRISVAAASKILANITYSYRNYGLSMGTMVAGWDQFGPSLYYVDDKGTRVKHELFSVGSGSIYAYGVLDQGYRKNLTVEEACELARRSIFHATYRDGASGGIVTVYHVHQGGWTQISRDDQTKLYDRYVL

Homo sapiens = species: Homo sapiens; assay: To identify inhibition of the IFN signalling (Jak-Stat) pathway via expression of an eGFP reporter gene under the control of an IFN-stimulated response element (ISRE) containing MxA promoter.; assay type: functional; conditions: 30 µM
[6] = target: T4, Tyrosyl-tRNA synthetase, putative (Trypanosoma cruzi (strain CL Brener)) (UniProt Q4DSP6); assay: Trypanosoma cruzi tyrosyl tRNA synthetase (TcYRS) _High Tyrosine SOP; assay type: functional; conditions: 30 µM; further: in the data most compounds retested in dose-response had high values
T4 sequence (whole entry): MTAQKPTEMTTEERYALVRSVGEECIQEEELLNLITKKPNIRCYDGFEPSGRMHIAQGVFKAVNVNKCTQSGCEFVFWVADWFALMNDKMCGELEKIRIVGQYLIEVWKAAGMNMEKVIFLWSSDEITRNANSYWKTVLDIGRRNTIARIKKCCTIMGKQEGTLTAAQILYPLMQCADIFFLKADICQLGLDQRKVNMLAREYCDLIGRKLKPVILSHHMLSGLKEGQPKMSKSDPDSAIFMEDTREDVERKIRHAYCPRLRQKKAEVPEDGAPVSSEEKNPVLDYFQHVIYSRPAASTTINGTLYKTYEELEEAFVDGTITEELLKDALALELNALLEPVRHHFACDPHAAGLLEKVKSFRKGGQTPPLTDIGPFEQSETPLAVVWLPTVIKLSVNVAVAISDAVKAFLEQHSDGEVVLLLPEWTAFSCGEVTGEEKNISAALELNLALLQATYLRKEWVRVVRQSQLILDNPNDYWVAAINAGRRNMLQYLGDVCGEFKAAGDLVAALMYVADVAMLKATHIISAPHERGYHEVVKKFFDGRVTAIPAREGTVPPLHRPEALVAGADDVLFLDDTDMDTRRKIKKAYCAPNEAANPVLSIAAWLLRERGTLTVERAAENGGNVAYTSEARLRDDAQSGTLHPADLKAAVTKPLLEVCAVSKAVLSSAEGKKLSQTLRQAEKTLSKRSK

[7] = target: T4, Tyrosyl-tRNA synthetase, putative (Trypanosoma cruzi (strain CL Brener)); assay: Trypanosoma cruzi tyrosyl tRNA synthetase (TcYRS) SOP; assay type: functional; conditions: 30 µM
[8] = target: Chromo domain-containing protein 1 (Saccharomyces cerevisiae (strain ATCC 204508 / S288c) (Baker's yeast)) (UniProt P32657); assay: ScCHD-1 Enzyme Inhibition Assay; assay type: functional; conditions: 30 µM; further: in the data most compounds retested in dose-response had high values
Chain of Chromo domain-containing protein 1 (Saccharomyces cerevisiae (strain ATCC 204508 / S288c) (Baker's yeast)) (P32657 whole entry, the tested form may be a part): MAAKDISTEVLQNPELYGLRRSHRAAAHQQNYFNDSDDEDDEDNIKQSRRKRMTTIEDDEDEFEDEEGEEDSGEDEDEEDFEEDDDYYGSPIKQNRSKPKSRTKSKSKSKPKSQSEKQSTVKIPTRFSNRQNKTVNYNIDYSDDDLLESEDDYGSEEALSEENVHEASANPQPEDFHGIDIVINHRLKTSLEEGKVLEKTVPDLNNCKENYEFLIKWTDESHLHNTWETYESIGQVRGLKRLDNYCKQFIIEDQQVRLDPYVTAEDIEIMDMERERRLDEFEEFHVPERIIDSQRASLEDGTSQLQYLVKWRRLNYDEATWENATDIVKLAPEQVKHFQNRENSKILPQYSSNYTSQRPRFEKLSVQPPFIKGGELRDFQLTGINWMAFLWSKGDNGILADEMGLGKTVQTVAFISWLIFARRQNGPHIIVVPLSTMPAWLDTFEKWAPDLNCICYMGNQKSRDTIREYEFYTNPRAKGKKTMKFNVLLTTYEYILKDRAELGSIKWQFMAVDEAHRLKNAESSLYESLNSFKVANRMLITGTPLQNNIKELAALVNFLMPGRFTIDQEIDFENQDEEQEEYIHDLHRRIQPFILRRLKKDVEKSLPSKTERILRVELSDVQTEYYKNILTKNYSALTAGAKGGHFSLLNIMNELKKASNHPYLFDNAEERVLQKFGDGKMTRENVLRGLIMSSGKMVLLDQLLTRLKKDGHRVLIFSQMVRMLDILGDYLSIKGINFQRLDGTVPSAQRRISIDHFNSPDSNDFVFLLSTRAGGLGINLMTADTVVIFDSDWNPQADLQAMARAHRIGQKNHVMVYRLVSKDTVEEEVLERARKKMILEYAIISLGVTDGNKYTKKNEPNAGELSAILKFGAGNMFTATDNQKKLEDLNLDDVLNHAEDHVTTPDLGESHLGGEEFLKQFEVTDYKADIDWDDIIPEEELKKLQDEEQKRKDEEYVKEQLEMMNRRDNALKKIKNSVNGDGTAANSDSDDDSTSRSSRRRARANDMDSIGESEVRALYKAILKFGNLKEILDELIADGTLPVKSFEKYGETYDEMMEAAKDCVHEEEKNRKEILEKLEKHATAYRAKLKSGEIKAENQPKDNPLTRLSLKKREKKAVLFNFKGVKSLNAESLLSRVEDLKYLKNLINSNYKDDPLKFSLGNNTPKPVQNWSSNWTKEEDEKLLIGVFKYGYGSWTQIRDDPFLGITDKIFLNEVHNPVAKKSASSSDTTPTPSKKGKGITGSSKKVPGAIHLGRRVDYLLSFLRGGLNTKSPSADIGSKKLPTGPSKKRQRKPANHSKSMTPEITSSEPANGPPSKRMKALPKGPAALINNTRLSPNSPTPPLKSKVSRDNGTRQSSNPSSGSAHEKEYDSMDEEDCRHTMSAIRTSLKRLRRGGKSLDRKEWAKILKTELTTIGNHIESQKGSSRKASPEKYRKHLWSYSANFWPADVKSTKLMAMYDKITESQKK

Chain of Protein translocase subunit SecA (Escherichia coli (strain K12)) (P10408 whole entry): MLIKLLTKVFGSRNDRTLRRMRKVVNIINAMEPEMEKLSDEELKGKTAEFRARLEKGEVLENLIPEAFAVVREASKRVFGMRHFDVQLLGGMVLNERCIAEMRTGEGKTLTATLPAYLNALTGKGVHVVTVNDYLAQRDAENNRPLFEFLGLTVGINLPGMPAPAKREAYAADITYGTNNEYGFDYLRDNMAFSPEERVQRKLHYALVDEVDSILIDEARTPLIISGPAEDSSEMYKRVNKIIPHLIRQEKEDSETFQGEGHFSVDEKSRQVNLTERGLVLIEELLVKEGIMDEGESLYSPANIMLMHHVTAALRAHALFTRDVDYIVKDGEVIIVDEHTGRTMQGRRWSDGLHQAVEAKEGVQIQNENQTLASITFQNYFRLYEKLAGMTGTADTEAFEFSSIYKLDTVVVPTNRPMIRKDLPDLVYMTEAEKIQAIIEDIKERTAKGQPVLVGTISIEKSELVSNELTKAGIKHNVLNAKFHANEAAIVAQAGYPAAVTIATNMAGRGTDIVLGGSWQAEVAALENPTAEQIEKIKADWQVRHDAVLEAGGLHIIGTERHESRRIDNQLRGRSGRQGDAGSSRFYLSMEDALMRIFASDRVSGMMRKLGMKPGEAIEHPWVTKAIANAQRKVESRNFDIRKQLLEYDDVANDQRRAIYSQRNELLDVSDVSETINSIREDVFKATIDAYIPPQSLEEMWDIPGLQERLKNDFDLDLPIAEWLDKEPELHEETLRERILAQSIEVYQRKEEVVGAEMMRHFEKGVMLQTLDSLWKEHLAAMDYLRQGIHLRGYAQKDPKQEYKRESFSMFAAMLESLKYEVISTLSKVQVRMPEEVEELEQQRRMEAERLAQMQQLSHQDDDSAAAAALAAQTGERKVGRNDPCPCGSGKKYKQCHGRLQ
Chain of Sialic acid-binding Ig-like lectin 9 (Homo sapiens) (Q9Y336 whole entry): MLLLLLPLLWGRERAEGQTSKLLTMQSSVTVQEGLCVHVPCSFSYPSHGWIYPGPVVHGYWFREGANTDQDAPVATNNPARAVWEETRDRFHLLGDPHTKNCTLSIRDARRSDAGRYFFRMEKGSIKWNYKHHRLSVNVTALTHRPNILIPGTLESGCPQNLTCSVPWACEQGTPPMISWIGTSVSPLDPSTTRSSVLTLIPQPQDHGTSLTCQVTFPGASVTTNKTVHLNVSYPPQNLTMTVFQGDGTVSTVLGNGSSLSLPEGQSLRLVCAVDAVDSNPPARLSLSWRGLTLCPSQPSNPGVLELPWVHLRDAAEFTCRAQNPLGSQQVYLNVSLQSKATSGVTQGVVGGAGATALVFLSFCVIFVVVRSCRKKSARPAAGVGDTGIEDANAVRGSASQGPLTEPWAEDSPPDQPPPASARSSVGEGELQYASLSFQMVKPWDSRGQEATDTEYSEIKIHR

With CCCn1ncc2c(C(=O)Nc3cnn(CC)c3C)cc(C3CC3)nc21 as the compound, how does the Percent Effect [1] read?
The Percent Effect was 1.41%.

And the Percent Effect [2]?
Its Percent Effect is 12%.

And the Percent Effect [3]?
Its Percent Effect is -1.57%.

What about the Percent Effect (Trypanosoma cruzi) of the same compound?
Its Percent Effect is 2.76%.

And the Percent Effect [4]?
Its Percent Effect is 3.98%.

And the Percent Effect [5]?
The Percent Effect was 17.4%.

And the Percent Effect (Homo sapiens)?
Its Percent Effect is 2.46%.

And the Percent Effect [6]?
The Percent Effect was 2.12%.

What about the Percent Effect [7] of the same compound?
The Percent Effect was 12.5%.

And the Percent Effect [8]?
The Percent Effect was -24.6%.

For Cc1csc2ncc(-c3ccnc(N4CCCC[C@@H]4CO)n3)c(=O)n12, which Percent Effect [1] is on record?
Its Percent Effect is -2.72%.

And the Percent Effect [2]?
Its Percent Effect is -16%.

And the Percent Effect [3]?
The Percent Effect was -2.59%.

And the Percent Effect (Trypanosoma cruzi)?
The Percent Effect was -2.41%.

And the Percent Effect [4]?
Its Percent Effect is 0%.

What about the Percent Effect [5] of the same compound?
Its Percent Effect is 7.72%.

And the Percent Effect (Homo sapiens)?
The Percent Effect was 19.8%.

And the Percent Effect [6]?
Its Percent Effect is -3.68%.

What about the Percent Effect [7] of the same compound?
The Percent Effect was -12.8%.

What about the Percent Effect [8] of the same compound?
Its Percent Effect is -17.9%.

For Cc1nn(-c2ccccc2)c(C)c1CNC1CCc2ncnn2C1 (stereo not given), which Percent Effect [1] is on record?
The Percent Effect was -0.655%.

What about the Percent Effect [2] of the same compound?
Its Percent Effect is 10.3%.

What about the Percent Effect [3] of the same compound?
The Percent Effect was 7.05%.

What about the Percent Effect (Trypanosoma cruzi) of the same compound?
The Percent Effect was 4.79%.

What about the Percent Effect [4] of the same compound?
Its Percent Effect is 8.2%.

And the Percent Effect [5]?
The Percent Effect was 7.93%.

And the Percent Effect (Homo sapiens)?
The Percent Effect was -12.2%.

And the Percent Effect [6]?
The Percent Effect was 7.18%.

What about the Percent Effect [7] of the same compound?
The Percent Effect was 22.9%.

What about the Percent Effect [8] of the same compound?
Its Percent Effect is -3.12%.

Which Percent Effect [1] does the source give for Cn1ccnc1CN1CCCC1c1noc(C2CC2)n1 (stereo not given) here?
The Percent Effect was -1.78%.

What about the Percent Effect [2] of the same compound?
The Percent Effect was 0%.

What about the Percent Effect [3] of the same compound?
The Percent Effect was -0.931%.

What about the Percent Effect (Trypanosoma cruzi) of the same compound?
Its Percent Effect is 0%.

What about the Percent Effect [4] of the same compound?
The Percent Effect was 1.33%.

And the Percent Effect [5]?
Its Percent Effect is 6.19%.

And the Percent Effect (Homo sapiens)?
The Percent Effect was -3.87%.

And the Percent Effect [6]?
The Percent Effect was 5.79%.

And the Percent Effect [7]?
The Percent Effect was 10.3%.

And the Percent Effect [8]?
The Percent Effect was -4.32%.

With CN(C)C(=O)CCC(=O)NCc1cccnc1-n1cnc2ccccc21 as the compound, how does the Percent Effect [1] read?
The Percent Effect was -4.75%.

And the Percent Effect [2]?
The Percent Effect was -2.7%.

What about the Percent Effect [3] of the same compound?
Its Percent Effect is -1.92%.

What about the Percent Effect (Trypanosoma cruzi) of the same compound?
Its Percent Effect is -1.46%.

And the Percent Effect [4]?
Its Percent Effect is -9.44%.

And the Percent Effect [5]?
The Percent Effect was -1.03%.

What about the Percent Effect (Homo sapiens) of the same compound?
The Percent Effect was -10.5%.

What about the Percent Effect [6] of the same compound?
Its Percent Effect is 1.6%.

And the Percent Effect [7]?
Its Percent Effect is -2.44%.

And the Percent Effect [8]?
Its Percent Effect is 0.948%.

How did the Percent Effect [1] turn out when Cc1cncc(C2CCCN(Cc3cccn3C)C2)n1 (stereo not given) was run?
Its Percent Effect is -2.21%.

And the Percent Effect [2]?
The Percent Effect was 12%.

And the Percent Effect [3]?
Its Percent Effect is 2.11%.

What about the Percent Effect (Trypanosoma cruzi) of the same compound?
The Percent Effect was -0.592%.

And the Percent Effect [4]?
The Percent Effect was -6.64%.

What about the Percent Effect [5] of the same compound?
Its Percent Effect is 10.5%.

And the Percent Effect (Homo sapiens)?
The Percent Effect was 6.97%.

What about the Percent Effect [6] of the same compound?
Its Percent Effect is 9.52%.

What about the Percent Effect [7] of the same compound?
The Percent Effect was 12.5%.

And the Percent Effect [8]?
The Percent Effect was -15.4%.

Which results are given for Cn1nc2c(cc1=O)CN(Cc1nnc(-c3ccco3)o1)CC2?
Percent Effect [1]: -3.79%; Percent Effect [2]: 17.9%; Percent Effect [3]: -11.1%; Percent Effect (Trypanosoma cruzi): 4.6%; Percent Effect [4]: 1.23%; Percent Effect [5]: 13.2%; Percent Effect (Homo sapiens): 7.66%; Percent Effect [6]: 4.31%; Percent Effect [7]: 22.9%; Percent Effect [8]: 17.4%

What does the source list for CCc1nc(C)c(C(=O)NCCN2CCC(C)CC2)s1?
Percent Effect [1]: -2.31%; Percent Effect [2]: -2.6%; Percent Effect [3]: 7.15%; Percent Effect (Trypanosoma cruzi): -4.1%; Percent Effect [4]: -2.25%; Percent Effect [5]: -6.84%; Percent Effect (Homo sapiens): 9.62%; Percent Effect [6]: 0.98%; Percent Effect [7]: 11.8%; Percent Effect [8]: -2.04%
